High-throughput results: PubChem BioAssay, Sanford-Burnham Center for Chemical Genomics
In the library only some 2.6% were active in any assay of this set; here they are far more common.
PABP polyA inh = PABP-poly(A) binding inhibition; P11940; PABP-poly(A) RNA binding, fluorescence polarization; inhibition, % at 35 µM; 290,000 compounds, 1% hits;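 note: calls also rest on retests at 20 µM and on dose response follow-up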
MLLE-PAM2 inh = blocks PAM2 peptide binding to the PABP1 MLLE domain; P11940; GST-MLLE / FITC-PAM2 fluorescence polarization; inhibition, % at 20 µM; 360,000 compounds, 0.36% hits; AID 588489; in the data active = inhibition above about 35%, passing the limit was not always enough
CRFR2-BP antag = antagonists of CRF-binding protein/CRF-R2 receptor complex; HEK293 CRF-R2/CRF-BP, CRF-induced calcium fluorescence; inhibition, % at 11.8 µM; 350,000 compounds, 0.59% hits; AID 588475;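 active = inhibition of the ligand-induced calcium signal above about 50% at the single tested concentration, limit read from the data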
eIF4H inh = inhibitors of RNA binding by human eIF4H | Q15056 | eIF4H fluorescence polarization binding assay | inhibition, % at 35 µM | 290,000 compounds, 0.94% hits | AID 2012;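 note: calls also rest on retests at 20 µM and on dose response follow-up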
PHOSPHO1 inh = blocks human PHOSPHO1 phosphatase activity; recombinant PHOSPHO1, absorbance phosphatase assay; inhibition, % at 13.3 µM; 290,000 compounds, 1.1% hits; AID 1565; in the data active = inhibition above about 60%
Target sequence (Q8TCT1 whole entry, looked up): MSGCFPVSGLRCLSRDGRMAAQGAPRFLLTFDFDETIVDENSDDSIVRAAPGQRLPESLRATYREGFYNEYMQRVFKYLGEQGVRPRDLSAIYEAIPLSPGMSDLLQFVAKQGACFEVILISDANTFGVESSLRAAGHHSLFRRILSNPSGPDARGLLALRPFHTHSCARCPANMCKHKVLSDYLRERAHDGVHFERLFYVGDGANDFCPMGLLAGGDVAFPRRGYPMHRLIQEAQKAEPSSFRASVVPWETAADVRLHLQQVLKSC
Hits are given with their value. Unless noted, the rule behind the calls is not given here.

Screening CC[C@@H]1CCC[C@@H](O)[C@@H](C)C(=O)O[C@H](C)[C@@H](C)C/C=C(C)/C(OC)=C\C(=O)N(C)C([C@@H](C)CC)C(=O)N(C)[C@@H](C(C)C)C(=O)N(C)[C@@H](COC)C(=O)N2CCC[C@H]2C(=O)N(C)[C@@H](C(C)C)C(=O)N2CCC[C@H]2C(=O)O1 (some centres undefined) returned MLLE-PAM2 inh inactive.
COc1ccc(CCNC(=O)CSc2ccc(-c3ccncc3)nn2)cc1 was read as PABP polyA inh inactive, MLLE-PAM2 inh inactive, CRFR2-BP antag inactive, eIF4H inh 1.1 and PHOSPHO1 inh inactive.
`NC(=O)Cn1c(=O)n(Cc2ccco2)c(=O)c2c3c(sc21)CCCCC3` gave PABP polyA inh 50, MLLE-PAM2 inh inactive, CRFR2-BP antag inactive, eIF4H inh 98 and PHOSPHO1 inh inactive.
For Cc1ccc(O)c(NC(=S)NC(=O)/C=C/c2ccccc2)c1 the results were PABP polyA inh inactive, MLLE-PAM2 inh 41, CRFR2-BP antag inactive and eIF4H inh inactive.
CCOC1=C2CN(S(=O)(=O)c3ccc(C)cc3)[C@@H](c3ccccc3)C[C@H]2[C@H]2C(=O)N(c3ccccc3)C(=O)[C@H]2C1 was read as MLLE-PAM2 inh 49.
CN(C(=O)c1cccc(NC(=O)Cc2cccc(NC(=O)C3CCCN(C(=O)C4CCCC4)C3)c2)c1)C1CC1 (centres undefined) was read as MLLE-PAM2 inh inactive and CRFR2-BP antag inactive.
For COc1ccc(CCN2C(=O)NC(NS(=O)(=O)c3ccc(NC(C)=O)cc3)(C(F)(F)F)C2=O)cc1OC (centres undefined) the results were PABP polyA inh inactive, MLLE-PAM2 inh inactive, CRFR2-BP antag inactive, eIF4H inh inactive and PHOSPHO1 inh 64.
For N#Cc1cccc(NC(=O)CSc2sc3c(O)cc(=O)[nH]c3c2C#N)c1 the results were PABP polyA inh inactive, MLLE-PAM2 inh inactive, CRFR2-BP antag inactive, eIF4H inh inactive and PHOSPHO1 inh inactive.
Screening CNC(=S)N=Nc1c(O)[nH]c2ccccc12 returned PABP polyA inh inactive, MLLE-PAM2 inh inactive, CRFR2-BP antag inactive, eIF4H inh inactive and PHOSPHO1 inh inactive.
COc1cccc(-n2c(=S)sc3c(=O)n(-c4ccccc4OC)c(=S)[nH]c32)c1 was read as PABP polyA inh inactive, MLLE-PAM2 inh 41, CRFR2-BP antag inactive, eIF4H inh inactive and PHOSPHO1 inh inactive.
For CN(C)c1cccc2c1c(NC(=O)c1ccc(F)cc1)nn2C the results were PABP polyA inh inactive, MLLE-PAM2 inh inactive, CRFR2-BP antag inactive, eIF4H inh inactive and PHOSPHO1 inh 62.
CSc1ccc(C(O)c2ncc(-c3ccc(F)cc3)[nH]2)cc1 (centres undefined) was read as MLLE-PAM2 inh inactive.
Screening Cc1cc(S(=O)(=O)Nc2ccc(C(=O)NCC(C)(C)N3CCOCC3)cc2)ccc1F returned PABP polyA inh inactive, MLLE-PAM2 inh inactive, CRFR2-BP antag 54, eIF4H inh inactive and PHOSPHO1 inh inactive.
Screening CC1C(=O)N(Cc2cn(CCC3OCCCO3)nn2)CCS(=O)(=O)N1Cc1ccc(-c2ccc(Cl)cc2)cc1 (centres undefined) returned MLLE-PAM2 inh inactive and CRFR2-BP antag 52.
O=C(Nc1nc(-c2ccccn2)cs1)c1ccc([N+](=O)[O-])o1 was read as PABP polyA inh inactive, MLLE-PAM2 inh inactive, CRFR2-BP antag inactive, eIF4H inh inactive and PHOSPHO1 inh 93.
Screening O=C(COC(=O)c1cccc(S(=O)(=O)N2CCc3ccccc3C2)c1)NCc1ccco1 returned PABP polyA inh 6.7, MLLE-PAM2 inh inactive, CRFR2-BP antag inactive, eIF4H inh 87 and PHOSPHO1 inh inactive.
Screening COc1ccc(-c2[nH]ncc2CN2CCN(c3ccccn3)CC2)c(OC)c1 returned PABP polyA inh inactive, MLLE-PAM2 inh inactive, CRFR2-BP antag inactive, eIF4H inh inactive and PHOSPHO1 inh 60.
Screening COc1ccccc1C(=O)N/C(=C\c1cn(S(=O)(=O)N(C)C)c2ccccc12)C(=O)N1CCN(C)CC1 returned MLLE-PAM2 inh inactive and CRFR2-BP antag inactive.
Screening CCn1c(CSc2nc3ccccc3s2)nnc1SCC(=O)c1ccc(O)c(O)c1 returned PABP polyA inh 9.9, MLLE-PAM2 inh inactive, CRFR2-BP antag inactive, eIF4H inh 52 and PHOSPHO1 inh 86.
For COc1cc(/C=N/n2c(=S)[nH]nc(C)c2=O)cc([N+](=O)[O-])c1O the results were PABP polyA inh inactive, MLLE-PAM2 inh inactive, CRFR2-BP antag inactive, eIF4H inh inactive and PHOSPHO1 inh 64.
`CCCC1OC23CCCCC2C(C#N)(C(=N)O3)C1(C#N)C#N` (centres undefined) gave PABP polyA inh inconclusive, MLLE-PAM2 inh 58, CRFR2-BP antag inactive, eIF4H inh inconclusive and PHOSPHO1 inh inactive.
Screening Cc1ccc(S(=O)(=O)C(C#N)c2nc3ccccc3nc2N2CCC(C)CC2)cc1 (centres undefined) returned PABP polyA inh inconclusive, MLLE-PAM2 inh inactive, CRFR2-BP antag inactive, eIF4H inh inconclusive and PHOSPHO1 inh inactive.
`CCOC(=O)c1c(Nc2ccc(Cl)cc2)sc(/C=C2\C=Nc3ccccc32)c1O` gave PABP polyA inh 115.3, MLLE-PAM2 inh inactive, CRFR2-BP antag inactive, eIF4H inh inconclusive and PHOSPHO1 inh inactive.
For COc1ccc([N+](=O)[O-])cc1NC(=O)CS(=O)(=O)c1ccc(C)cc1 the results were PABP polyA inh inactive, MLLE-PAM2 inh inactive, CRFR2-BP antag inactive, eIF4H inh inactive and PHOSPHO1 inh inactive.
Screening CCCc1c(C)nn(-c2ncccc2[N+](=O)[O-])c1C returned PABP polyA inh inactive, MLLE-PAM2 inh inactive, CRFR2-BP antag inactive, eIF4H inh inactive and PHOSPHO1 inh 60.0.
O=S(c1ccccc1O)S(=O)c1ccccc1O (centres undefined) was read as MLLE-PAM2 inh inactive and CRFR2-BP antag inactive.
For CN(CC(=O)NCCCN1CCOCC1)S(=O)(=O)c1cc(Cl)ccc1Cl the results were PABP polyA inh inactive, MLLE-PAM2 inh inactive, CRFR2-BP antag inactive, eIF4H inh inactive and PHOSPHO1 inh inactive.
`Cc1cc(CNCCN(C)C)c(C)n1-c1cc(S(=O)(=O)N2CCOCC2)ccc1N1CCCC1` gave MLLE-PAM2 inh inactive and CRFR2-BP antag inactive.
COc1ccc(S(=O)(=O)N2CCC(C(=O)N[C@@H](C)C(=O)NCc3ccncc3)CC2)cc1 was read as PABP polyA inh inactive, MLLE-PAM2 inh inactive, CRFR2-BP antag inactive, eIF4H inh inactive and PHOSPHO1 inh inactive.
Screening Cc1c(NC(=S)NC(=O)c2cc3ccccc3o2)cccc1C(=O)O returned PABP polyA inh inactive, MLLE-PAM2 inh 39, CRFR2-BP antag inactive, eIF4H inh inactive and PHOSPHO1 inh inactive.
Screening COc1ccc(CCCc2nnc(SCC(=O)Nc3ccc(C)c(C)c3)o2)cc1 returned MLLE-PAM2 inh inactive, CRFR2-BP antag inactive and PHOSPHO1 inh 85.
COC(=O)Nc1sc2c(c1C(N)=O)CCCCCC2 was read as PABP polyA inh inactive, MLLE-PAM2 inh inactive, CRFR2-BP antag inactive, eIF4H inh inactive and PHOSPHO1 inh 69.
`COc1ccc(Cn2c(-c3ccc(OC)cc3)n[nH]c2=S)cc1` gave PABP polyA inh inactive, MLLE-PAM2 inh inactive, CRFR2-BP antag inactive and eIF4H inh inactive.
CCn1cc(CN2CCc3c([nH]c4ccccc34)C2c2cccc(O)c2)c(C)n1 (centres undefined) was read as PABP polyA inh inactive, MLLE-PAM2 inh inactive, CRFR2-BP antag inactive, eIF4H inh inactive and PHOSPHO1 inh 64.
CCCCCN1C=CC(=C2C(=O)c3ccccc3C2=O)C=C1 was read as PABP polyA inh 1.7, MLLE-PAM2 inh inactive, CRFR2-BP antag inactive, eIF4H inh 88.4 and PHOSPHO1 inh inactive.
`C=CCNC(=O)NC(=O)COC(=O)/C(C#N)=C/c1ccc(OC)cc1` gave PABP polyA inh inactive, MLLE-PAM2 inh inactive, CRFR2-BP antag inactive, eIF4H inh inactive and PHOSPHO1 inh inactive.
